Experimental data taken from publication PMC6212790, “How bacterial xenogeneic silencer rok distinguishes foreign from self DNA in its resident genome”.
Over roughly 33,000 sequences, “e-score” has its median near -0.037; the highest 2% begin near 0.34. The entries come from a sample that favours the highest values as a whole.

target: T1, GST-Rok (full length) (Bacillus subtilis subsp. subtilis str. …, UniProt O34857 1-191); test: protein binding microarray; Rok is a gene silencer of Bacillus subtilis; high values mean tight binding; details: protein: recombinant; tags: GST (pTH5325, pDEST15-Magic modified); dsDNA, one strand shown
T1 sequence: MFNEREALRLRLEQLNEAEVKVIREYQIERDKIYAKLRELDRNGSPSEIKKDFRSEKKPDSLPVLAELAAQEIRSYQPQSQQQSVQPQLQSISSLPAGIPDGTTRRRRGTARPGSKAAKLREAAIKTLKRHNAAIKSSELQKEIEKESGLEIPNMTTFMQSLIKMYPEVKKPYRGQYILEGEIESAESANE
In short: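 Every oligonucleotide joins a 25-mer constant primer to a 35-mer variable part drawn from a de Bruijn sequence of order 10, so each non-palindromic 8-mer appears at least 32 times and each palindromic 8-mer 16 times. The preference for every 8-mer is reported as a unitless, rank-based enrichment score (E-score). This score spans 0.5 for the most favored 8-mer to −0.5 for the most disfavored.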

First: CGTGCGGA
Second: AAATAGCT
The binding signal of the first is lower: -0.0584 E-score for the first, 0.379 E-score for the second.

Going from CAATAGTC to CGGTAATC, the binding signal falls from 0.101 E-score to -0.0198 E-score.

First: ACATAGTA
Second: CGGTAATA
The binding signal of the first is lower: 0.306 E-score for the first, 0.372 E-score for the second.

Going from CAATAGTG to AAATAGCA, the binding signal falls from 0.287 E-score to 0.0964 E-score.

Compared with CAATAGTA, GGGTAATA is lower in binding signal: 0.341 E-score for the first, 0.234 E-score for the second.

Compared with AAATAGTA, AAATAGCG is lower in binding signal: 0.42 E-score for the first, 0.0843 E-score for the second.

Going from AAATAGCC to CCTCGATA, the binding signal falls from 0.046 E-score to -0.188 E-score.

Compared with GTCCTGTA, ATAGGTGA is higher in binding signal: -0.0798 E-score for the first, 0.0572 E-score for the second.

First: GAGCCCAA
Second: GACCAGTA
The binding signal of the first is lower: -0.192 E-score for the first, 0.0441 E-score for the second.

Compared with CTTTTATC, ATTTGGGA is lower in binding signal: 0.118 E-score for the first, -0.131 E-score for the second.

First: AAACGTCT
Second: AAGTGACG
The binding signal of the first is lower: -0.171 E-score for the first, 0.0469 E-score for the second.

Going from AAACAGGG to AGTTCCAT, the binding signal rises from -0.0541 E-score to 0.0525 E-score.

Compared with AGTTTGAC, ACAACTCA is higher in binding signal: -0.0534 E-score for the first, 0.097 E-score for the second.

Compared with AAATAGTG, AAGTAATA is higher in binding signal: 0.231 E-score for the first, 0.275 E-score for the second.

Compared with CAGTAACA, TAGTAATA is higher in binding signal: 0.0586 E-score for the first, 0.408 E-score for the second.

Going from GAATAGTA to GAGTAATA, the binding signal rises from 0.285 E-score to 0.318 E-score.

First: TAATAGTA
Second: AAGTAACA
The binding signal of the first is higher: 0.401 E-score for the first, 0.207 E-score for the second.

Going from AAATAGTT to TAATAGCA, the binding signal falls from 0.4 E-score to 0.257 E-score.

Compared with AAATAGTC, TAGTAACA is higher in binding signal: 0.119 E-score for the first, 0.366 E-score for the second.

Going from GTTTGTAA to CATCACAG, the binding signal falls from 0.172 E-score to -0.0903 E-score.

Compared with ACAGTTAC, ACATCAAG is lower in binding signal: 0.278 E-score for the first, 0.00272 E-score for the second.

Going from AGGGTGAA to CGTGGCTC, the binding signal rises from -0.17 E-score to -0.0956 E-score.

Compared with GCATGGGC, ATAGGTAA is higher in binding signal: -0.196 E-score for the first, 0.223 E-score for the second.

Going from AGTGGTAG to CATGGTAG, the binding signal falls from 0.393 E-score to 0.168 E-score.

First: ATTGGTAC
Second: ATAGGTAC
The binding signal of the first is higher: 0.289 E-score for the first, 0.219 E-score for the second.

Going from AATGGTAT to ATTGGTAA, the binding signal falls from 0.309 E-score to 0.265 E-score.

Going from ATTGGTAG to AGTGGTAC, the binding signal falls from 0.371 E-score to 0.191 E-score.

Compared with ATAGGTAG, AATGGTAG is lower in binding signal: 0.41 E-score for the first, 0.398 E-score for the second.

Going from CGTGGTAG to CACTGCTA, the binding signal falls from 0.295 E-score to 0.106 E-score.

Compared with ACAGAACC, CTTTTTTC is higher in binding signal: -0.171 E-score for the first, 0.0367 E-score for the second.

First: CAAACCTA
Second: GTATAGAA
The binding signal of the first is lower: 0.145 E-score for the first, 0.329 E-score for the second.

Compared with ATATAGAG, GAATAGAA is lower in binding signal: 0.208 E-score for the first, 0.101 E-score for the second.

Going from ATATAGAT to CTATAGAA, the binding signal falls from 0.416 E-score to 0.275 E-score.

Compared with ATATAGAC, AAATAGAC is lower in binding signal: 0.0949 E-score for the first, 0.0132 E-score for the second.

Compared with AAATAGAA, ATATAGAA is lower in binding signal: 0.368 E-score for the first, 0.354 E-score for the second.

Going from TGATGTAA to AACCGTAG, the binding signal falls from 0.134 E-score to 0.0498 E-score.

First: CGCAATAA
Second: CTATCTAC
The binding signal of the first is lower: 0.185 E-score for the first, 0.433 E-score for the second.

First: ATATCTGC
Second: ATCTCTAC
The binding signal of the first is higher: 0.221 E-score for the first, 0.0894 E-score for the second.

Compared with CTATCTTC, CTATCTAA is higher in binding signal: 0.11 E-score for the first, 0.264 E-score for the second.

First: CTCTCTAC
Second: ATATCTAC
The binding signal of the first is lower: 0.0296 E-score for the first, 0.393 E-score for the second.

Going from ATCTCTAG to ATATCTAG, the binding signal rises from -0.00242 E-score to 0.346 E-score.

First: ACATCTAG
Second: ATATCTAA
The binding signal of the first is lower: 0.325 E-score for the first, 0.371 E-score for the second.

Compared with ATCTCTAA, AGTTAGGG is lower in binding signal: 0.0544 E-score for the first, -0.0305 E-score for the second.

Going from CTATGATA to AACCCAAC, the binding signal rises from 0.172 E-score to 0.212 E-score.

First: ACACAAGC
Second: AACGCCCT
The binding signal of the first is higher: -0.0939 E-score for the first, -0.11 E-score for the second.

Going from ACTTCACT to TACTCTGA, the binding signal falls from 0.0809 E-score to -0.0307 E-score.

Compared with CAATATTA, AGATATTG is lower in binding signal: 0.254 E-score for the first, 0.196 E-score for the second.

Compared with ATCTATTG, CGATATTA is lower in binding signal: 0.282 E-score for the first, 0.213 E-score for the second.

First: ACATATTG
Second: GCATATTA
The binding signal of the first is lower: 0.148 E-score for the first, 0.242 E-score for the second.

Compared with AGATATTA, CCATATTA is lower in binding signal: 0.404 E-score for the first, 0.165 E-score for the second.

Compared with ATATATTG, ACATATTA is lower in binding signal: 0.372 E-score for the first, 0.345 E-score for the second.

Going from CTCTATTA to CTATATTA, the binding signal rises from 0.0982 E-score to 0.384 E-score.

Compared with AGATTCGG, ACAATCGG is lower in binding signal: 0.0606 E-score for the first, 0.00195 E-score for the second.

Compared with AACTGTTC, AAGCAAAA is higher in binding signal: 0.004 E-score for the first, 0.0376 E-score for the second.

First: GTGTATTA
Second: ATATATGA
The binding signal of the first is lower: 0.205 E-score for the first, 0.287 E-score for the second.

Compared with ATATATTA, ATCTATTA is lower in binding signal: 0.467 E-score for the first, 0.312 E-score for the second.

Compared with GTATATGA, GTATATTA is higher in binding signal: 0.216 E-score for the first, 0.391 E-score for the second.

First: CATCGTTC
Second: AAGCAGAA
The binding signal of the first is lower: -0.0505 E-score for the first, 0.142 E-score for the second.

Compared with ATGGGCTA, AATTTGTA is higher in binding signal: 0.0395 E-score for the first, 0.352 E-score for the second.

First: ATTTTGTA
Second: AGTTTGTC
The binding signal of the first is higher: 0.232 E-score for the first, 0.0187 E-score for the second.

First: AGTTTGTA
Second: CGTTTGTA
The binding signal of the first is higher: 0.391 E-score for the first, 0.138 E-score for the second.

Going from GATTTGTA to GTCGGCAA, the binding signal falls from 0.249 E-score to -0.0858 E-score.

Going from CCAAGAAC to CTCCGAAA, the binding signal rises from -0.19 E-score to -0.0499 E-score.

First: CAGTTGAG
Second: AATGAATT
The binding signal of the first is lower: -0.000936 E-score for the first, 0.29 E-score for the second.

Compared with ACAATAAC, AGTCCCAT is lower in binding signal: 0.214 E-score for the first, -0.144 E-score for the second.

First: ACTATAAG
Second: ACTATAAA
The binding signal of the first is lower: 0.268 E-score for the first, 0.341 E-score for the second.

First: ACTATAAC
Second: ACTATAAT
The binding signal of the first is lower: 0.214 E-score for the first, 0.411 E-score for the second.

Compared with CCTATAAA, TCTATAAA is lower in binding signal: 0.298 E-score for the first, 0.186 E-score for the second.

Going from ACGTCATA to CCAAATGG, the binding signal falls from 0.128 E-score to -0.148 E-score.

First: AGTTCGTC
Second: CAAAATAA
The binding signal of the first is lower: 0.0184 E-score for the first, 0.0897 E-score for the second.

Going from GGAAATAC to AAAAATAC, the binding signal rises from 0.101 E-score to 0.32 E-score.

Compared with GAAAATAA, CAAAATAC is higher in binding signal: 0.145 E-score for the first, 0.351 E-score for the second.

Going from GAAAATAC to GGCATTAA, the binding signal falls from 0.351 E-score to -0.00985 E-score.

Going from CCTGTTGA to GAAACGGC, the binding signal falls from -0.00587 E-score to -0.103 E-score.

Compared with ATATTAAT, AGATTAAC is lower in binding signal: 0.345 E-score for the first, 0.181 E-score for the second.

First: ATATTAAA
Second: TTATTAAA
The binding signal of the first is higher: 0.377 E-score for the first, 0.168 E-score for the second.

First: AGATTAAG
Second: ATATTAAG
The binding signal of the first is lower: 0.135 E-score for the first, 0.275 E-score for the second.

Compared with CTATTAAA, ATATTAAC is higher in binding signal: 0.116 E-score for the first, 0.298 E-score for the second.

First: AGATTAAT
Second: AAACATTT
The binding signal of the first is higher: 0.346 E-score for the first, 0.0971 E-score for the second.

Going from AGAATAAG to ATAAGAGA, the binding signal falls from 0.105 E-score to -0.0183 E-score.

First: CTGCCCAC
Second: CCTATATA
The binding signal of the first is lower: -0.168 E-score for the first, 0.123 E-score for the second.

Going from ACTATATC to GCTATATA, the binding signal rises from 0.331 E-score to 0.389 E-score.

Going from ACTATATG to GCTATACA, the binding signal falls from 0.267 E-score to 0.201 E-score.

First: ACTATATA
Second: CGAGGTCC
The binding signal of the first is higher: 0.453 E-score for the first, -0.0704 E-score for the second.

Compared with AGATGCAA, AATCTAAT is higher in binding signal: -0.00215 E-score for the first, 0.263 E-score for the second.

Compared with TATCTAGA, AATCTAGT is higher in binding signal: 0.213 E-score for the first, 0.377 E-score for the second.

Compared with AATCTAGC, AATCTAGA is higher in binding signal: 0.2 E-score for the first, 0.349 E-score for the second.

AATCTAGG showed a binding signal of 0.231 E-score.
